In all, about 99,000 compounds went through this assay and about 820 (0.83%) were called active. The sample holds actives, similar compounds and a random draw of the others, so the mix is not that of the screen.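 Rule for the calls: active = Z-score of -3 or lower, scaled per plate to the spread of control and sample wells; inactive = z-score above -3.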
What follows are molecules tested against Protein-tyrosine kinase 2-beta (Homo sapiens) (UniProt Q14289) (assay: Pyk2 FERM oligomerization blockers – Q293 cells, FERM NanoBiT luminescence, HTS, primary screen (AID 1347419;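 note: the deposit names both 25 µM and 10 µM; negative z-score means lost luminescence so less FERM oligomerization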)). Details: active compounds read low.
Set-up: dose or concentration left out as unconfirmed

Sequence of Protein-tyrosine kinase 2-beta (Homo sapiens) (Q14289 whole entry, looked up): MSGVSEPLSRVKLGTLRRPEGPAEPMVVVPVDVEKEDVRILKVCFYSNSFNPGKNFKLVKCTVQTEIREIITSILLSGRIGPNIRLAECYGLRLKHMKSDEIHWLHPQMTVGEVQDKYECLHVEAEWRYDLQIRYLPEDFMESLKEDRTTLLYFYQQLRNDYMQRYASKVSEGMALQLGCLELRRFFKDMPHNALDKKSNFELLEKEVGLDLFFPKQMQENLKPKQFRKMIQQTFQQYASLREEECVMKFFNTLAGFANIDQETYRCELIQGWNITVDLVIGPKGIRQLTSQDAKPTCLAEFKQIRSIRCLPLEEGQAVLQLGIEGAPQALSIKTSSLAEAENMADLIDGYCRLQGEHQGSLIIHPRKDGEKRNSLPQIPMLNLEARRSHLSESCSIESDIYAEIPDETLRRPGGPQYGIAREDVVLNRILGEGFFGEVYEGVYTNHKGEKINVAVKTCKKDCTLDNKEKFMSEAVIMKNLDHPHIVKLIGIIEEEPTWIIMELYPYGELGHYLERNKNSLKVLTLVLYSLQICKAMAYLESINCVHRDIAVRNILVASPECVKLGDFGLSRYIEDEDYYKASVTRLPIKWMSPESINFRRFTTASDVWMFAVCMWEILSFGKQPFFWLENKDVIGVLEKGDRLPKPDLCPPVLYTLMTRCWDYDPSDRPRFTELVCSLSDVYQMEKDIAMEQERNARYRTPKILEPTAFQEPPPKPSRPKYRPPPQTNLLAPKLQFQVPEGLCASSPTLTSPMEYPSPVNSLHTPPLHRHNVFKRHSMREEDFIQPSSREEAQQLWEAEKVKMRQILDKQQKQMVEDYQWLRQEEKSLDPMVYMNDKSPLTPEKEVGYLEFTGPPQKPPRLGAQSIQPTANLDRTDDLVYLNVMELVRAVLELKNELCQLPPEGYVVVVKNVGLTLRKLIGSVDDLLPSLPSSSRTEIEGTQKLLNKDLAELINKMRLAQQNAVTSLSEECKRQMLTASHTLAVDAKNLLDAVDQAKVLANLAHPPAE

How did the z-score turn out when `COc1ccc(-c2nn(-c3ccccc3)cc2C(=O)Nc2nccs2)cc1OC` was run?
Its z-score is -3.32 (active).

How did the z-score turn out when `CCN(CC)CC(=O)c1c[nH]c2ccc(OC)cc12` was run?
The z-score was -0.09 (inactive).

`O=C(Nc1ccccc1)c1ccc2c(c1)OCO2` was tested. Which z-score did it give?
The z-score was 1.34 (inactive).

`Fc1ccc2[nH]c3c(N4CCSCC4)ncnc3c2c1` was tested. Which z-score did it give?
Its z-score is -3.08 (active).

How did the z-score turn out when `CC(CNc1ccc([N+](=O)[O-])c2cccnc12)Nc1c([N+](=O)[O-])cc(C(F)(F)F)cc1[N+](=O)[O-]` (stereo not given) was run?
Its z-score is -1.13 (inactive).

Which z-score does the source give for `CCn1c(SCC(=O)Nc2ccc(C)cc2)nc2nc3c(cc2c1=O)CCCC3` here?
The z-score was -2.19 (inactive).

With `CC(=O)Cc1nsc(NC(=O)c2csc3c2CCCC3)n1` as the molecule, how does the z-score read?
Its z-score is -1.89 (inactive).

Which z-score does the source give for `CCNC(=S)N1CCN(c2ncccn2)CC1` here?
The z-score was 0.25 (inactive).

Which z-score does the source give for `CCOc1ccc(NC(=O)c2ccccc2NS(C)(=O)=O)cc1` here?
Its z-score is -0.27 (inactive).

`Cc1ccc(-c2csc(NC(=O)c3cccs3)n2)cc1` was tested. Which z-score did it give?
The z-score was -3.32 (active).

How did the z-score turn out when `Cc1ccccc1OCC(=O)Nc1ccc(N2CCN(C(=O)C(C)C)CC2)c(Cl)c1` was run?
The z-score was -3.97 (active).

`Cc1c(/C=N/N2C(=O)C3C4C=CC(C4)C3C2=O)c2ccccc2n1C` (stereo not given) was tested. Which z-score did it give?
Its z-score is 0.37 (inactive).

Which z-score does the source give for `Cc1ccc(NC(=O)CC2C(=O)N(Cc3ccccc3)C(=S)N2NC(=O)c2cccc(F)c2)c(C)c1` (stereo not given) here?
Its z-score is -1.13 (inactive).

With `CNC(=O)c1ccsc1NC(=O)c1ccc(S(=O)(=O)N2CCOCC2)cc1` as the molecule, how does the z-score read?
Its z-score is -1 (inactive).

For `C=CCn1c(SCc2cccc(F)c2)nc2cc(C(=O)N3CCC(C(N)=O)CC3)ccc2c1=O`, which z-score is on record?
Its z-score is -1.07 (inactive).

How did the z-score turn out when `O=C(CN(c1ccc2c(c1)OCCO2)S(=O)(=O)c1ccccc1)Nc1ccc2c(c1)OCO2` was run?
Its z-score is -3.19 (active).

With `Cc1cc(SCC(=O)c2ccccc2)nc(SCC(=O)c2ccccc2)n1` as the molecule, how does the z-score read?
The z-score was -3.01 (active).

Which z-score does the source give for `Cc1ccc(OCC(=O)OC(C)CN(C)Cc2ccccc2)cc1` (stereo not given) here?
The z-score was 2.87 (inactive).

For `CCn1c(C(C)NC(=O)c2ccc(C)cc2)n[nH]c1=S` (stereo not given), which z-score is on record?
The z-score was 0.28 (inactive).

How did the z-score turn out when `CCCC(C)C(=O)OCC(=O)Nc1c(Br)cc(C)cc1Br` (stereo not given) was run?
Its z-score is 1.59 (inactive).

Which z-score does the source give for `O=C(/C=C/c1ccccc1)c1ccoc1` here?
The z-score was 2.22 (inactive).

How did the z-score turn out when `CCOc1ccc(C(=O)Nc2cccc(SC)c2)cc1` was run?
Its z-score is 0.21 (inactive).

For `CCCCC(NS(=O)(=O)c1ccc(C)cc1)C(=O)Oc1ccc2c3c(c(=O)oc2c1)CCC3` (stereo not given), which z-score is on record?
The z-score was -1.42 (inactive).

With `COC(=O)c1cn(-c2ccccc2)nc1-c1cccnc1` as the molecule, how does the z-score read?
Its z-score is -0.5 (inactive).

`COc1ccc(-c2csc(NC(=O)CCCc3cccs3)n2)cc1` was tested. Which z-score did it give?
The z-score was 0.83 (inactive).

`C/C(=N\N=C(N)N)c1ccc(Cl)cc1` was tested. Which z-score did it give?
Its z-score is -0.37 (inactive).

Which z-score does the source give for `O=c1c(Cl)c(NCc2ccc(F)cc2Cl)cnn1C12CC3CC(CC(C3)C1)C2` here?
The z-score was 0.24 (inactive).

`Cc1cc(C)c(C2C3=C(Nc4c2c(C)nn4-c2ccccn2)c2ccccc2C3=O)c(C)c1` (stereo not given) was tested. Which z-score did it give?
The z-score was 1.27 (inactive).

How did the z-score turn out when `C=CCOC(=O)C1=C(C)NC(SCC(=O)OCC)=C(C#N)C1c1ccc(C)cc1` (stereo not given) was run?
The z-score was -1.05 (inactive).

How did the z-score turn out when `Cc1nn(-c2ccccc2)c(C)c1/C=C/C(=O)OC(C)C(N)=O` (stereo not given) was run?
The z-score was 0.82 (inactive).

From PubChem BioAssay AID1347419 (Sanford-Burnham Center for Chemical Genomics, 2020)
